{
  "source": "PubChem BioAssay (Tox21)",
  "note": "Several values for one entry are separate records, joined by “and”; a condition that tells them apart may be missing. Equal entries are not always repeated. Inconclusive results are not listed. Activity calls are given as the source filed them. Calls follow the shape of the dose curve; as a rule, active = well fitted cell-killing curve with a large enough effect in the repeat runs; inconclusive = weak or mixed curves, or effect the other way; inactive = no such curve, though single readings can be large or run the other way.",
  "data": [
    {"assay": "qHTS assay to identify small molecule agonists of the RXR signaling pathway - cell viability counter screen (AID 1159529); also: nearly all actives have a fitted effect of over 50% in size; also: potency is read from the fitted curve at half-maximal effect; as to activity change, negative = cytotoxicity: % is scaled to controls: 0 for no effect and ±100 for the full control effect", "conditions": "RXR-alpha-bla HEK293T viability, CellTiter-Glo, 16 h; series mostly up to 76.8 µM; activity change, negative = cytotoxicity: at the top concentration", "from_the_text": "National Center for Advancing Translational Sciences [NCATS]\nNIH Chemical Genomics Center [NCGC]\nU.S. Environmental Protection Agency [EPA]\nNational Institutes of Environmental Health Sciences [NIEHS]\nNational Toxicology Program [NTP]\nU.S. Food and Drug Administration [FDA]\nThe Retinoid X receptor (RXR), a nuclear hormone receptor expressed in liver, spleen, placenta, epidermis, central nervous system. These receptors are able to form homo and heterodimers with other nuclear receptors and due to this heterodimerizing ability, RXR functions as master regulators producing diverse physiological effects. Three subtypes of RXR exist; alpha, beta and gamma. Retinoid X receptor alpha (RXR-alpha) has potential roles in metabolic signaling pathways, skin alopecia, dermal cysts, cardiac development, insulin sensitization etc. Therefore screening environmental chemicals on RXR-alpha signaling can be used for the studies focused on such therapeutic applications. For quantification of RXR-alpha ligands signaling, GeneBLAzer RXR alpha-UAS-bla HEK 293T (Life Technologies, Carlsbad, CA) cells containing a beta-lactamase reporter-gene under control of Retinoid X receptor-alpha response element were used to screen Tox21 10K library. The cytotoxicity of the Tox21 compound library against the RXR-alpha HEK 293T cell line was tested in parallel by measuring cell viability using CellTiter-Glo assay (Promega Corporation, Madison, WI) in the same wells.\nTox21 Assay Protocol Summary:\nRXR-alpha HEK 293T cells were dispensed at 2,000 cells/6 uL of assay medium containing 2% charcoal-stripped FBS using a Multidrop Combi (ThermoFisher Scientific, Waltham, MA) dispenser. The assay was performed in black wall/clear-bottom 1536-well plates (Greiner Bio-One North America Inc. Monroe, NC). Tetraoctyl ammonium bromide was used as a positive control in the cytotoxicity screen. After the assay plates were incubated at 37 C and 5% CO2 for 5 hr, 23 nL of compounds dissolved in DMSO, positive control or DMSO only were transferred to the assay plate by a Pintool station (Kalypsys, San Diego, CA). The assay plates were incubated at 37 C and 5% CO2 for 16 hr. One uL of LiveBLAzer B/G FRET substrate (Life Technologies) was added using a Flying Reagent Dispenser (FRD) (Aurora Discovery, San Diego, CA) and the plates were incubated at room temperature for 2 hr. Fluorescence intensity (405 nm excitation, 460/530 nm emission) was measured using an Envision plate reader (PerkinElmer, Shelton, CT). For cytotoxicity, 4 uL/well of CellTiter-Glo reagent was added into the assay plates using an FRD. After 30 min incubation at room temperature, the luminescence intensity was measured using a ViewLux plate reader (PerkinElmer).", "values": [
      {"compound": "CCn1cc(C(=O)O)c(=O)c2cc(F)c(N3CCNC(C)C3)c(F)c21", "note": "(stereo not given)", "activity change, negative = cytotoxicity": "6.85% [at 35.3 µM] (inactive)"},
      {"compound": "Cc1cc(OCCOCC[N+](C)(C)Cc2ccccc2)ccc1C(C)(C)CC(C)(C)C", "Potency": "10.9 µM (active) and 4.77 µM (active)"},
      {"compound": "O=C(O)CCc1ccccc1", "activity change, negative = cytotoxicity": "4.81% (inactive)"},
      {"compound": "CCOc1ccc2c(c1)C(C)=CC(C)(C)N2", "activity change, negative = cytotoxicity": "-13.2% (inactive)"},
      {"compound": "COC(=O)[C@H]1[C@H]2C[C@@H]3c4[nH]c5cc(OC)ccc5c4CCN3C[C@H]2C[C@@H](OC(=O)c2cc(OC)c(OC)c(OC)c2)[C@@H]1OC", "Potency": "inactive"},
      {"compound": "CC(C)(C)c1ccc(O)c(C(C)(C)C)c1", "Potency": "21.8 µM (active) and 24.5 µM (active)"},
      {"compound": "CNC1(C)C2CCC(C2)C1(C)C", "note": "(stereo not given)", "activity change, negative = cytotoxicity": "5.14% [at 35.3 µM] (inactive)"},
      {"compound": "C=CC(=O)OCCCCCCOC(=O)C=C", "Potency": "inactive"},
      {"compound": "N[C@@H]1CONC1=O", "activity change, negative = cytotoxicity": "-0.735% [at 35.3 µM] (inactive)"},
      {"compound": "O=Cc1ccc(Cl)cc1", "activity change, negative = cytotoxicity": "7.22% (inactive)"},
      {"compound": "c1ccc2c(c1)CCCC2C1=NCCN1", "note": "(stereo not given)", "activity change, negative = cytotoxicity": "-1.67% [at 35.3 µM] (inactive)"},
      {"compound": "NC(N)=Nc1nc(CSCC/C(N)=N/S(N)(=O)=O)cs1", "Potency": "inactive"},
      {"compound": "CC(C)CCOCc1ccccc1", "activity change, negative = cytotoxicity": "-14.5% (inactive)"},
      {"compound": "Cc1cc(Cc2cc(C)cc(C(C)(C)C)c2O)c(O)c(C(C)(C)C)c1", "Potency": "12.4 µM (active) and 21.9 µM (active)"},
      {"compound": "CCC(C)(C)C(=O)O[C@H]1C[C@@H](C)C=C2C=C[C@H](C)[C@H](CC[C@@H]3C[C@@H](O)CC(=O)O3)[C@H]21", "Potency": "12 µM (active)"},
      {"compound": "c1cc(C(c2ccc(OCC3CO3)cc2)C(c2ccc(OCC3CO3)cc2)c2ccc(OCC3CO3)cc2)ccc1OCC1CO1", "note": "(stereo not given)", "activity change, negative = cytotoxicity": "-1.5% (inactive)"},
      {"compound": "CC[C@H]1CN2CCc3cc(OC)c(OC)cc3[C@@H]2C[C@@H]1C[C@H]1NCCc2cc(OC)c(OC)cc21", "activity change, negative = cytotoxicity": "-15% (inactive)"},
      {"compound": "O=C1OC2(c3ccc(O)cc3Oc3cc(O)ccc32)c2ccccc21", "Potency": "inactive"},
      {"compound": "CC(C)CCCCCCc1ccc(O)cc1", "Potency": "5.59 µM (active) and 38.9 µM (active)"},
      {"compound": "NCCO", "activity change, negative = cytotoxicity": "4.95% (inactive)"},
      {"compound": "O=C(Cl)c1cccc(C(=O)Cl)c1", "Potency": "inactive"},
      {"compound": "COc1nc(C)nc(Cl)c1NC1=NCCN1", "activity change, negative = cytotoxicity": "12.1% [at 35.3 µM] (inactive)"},
      {"compound": "O=C1NCC2(CCN(CCc3ccccc3)CC2)O1", "activity change, negative = cytotoxicity": "3.22% [at 35.3 µM] (inactive)"},
      {"compound": "Oc1c(Cl)cc(Cl)c(Cl)c1Cc1c(O)c(Cl)cc(Cl)c1Cl", "Potency": "34.6 µM (active) and 49 µM (active) and 19 µM (active)"},
      {"compound": "CC(C)CCOC(=O)c1ccc(N(C)C)cc1", "activity change, negative = cytotoxicity": "-12.2% [at 35.3 µM] (inactive)"},
      {"compound": "NC12CC3CC(CC(C3)C1)C2", "activity change, negative = cytotoxicity": "-1.2% [at 35.3 µM] (inactive)"},
      {"compound": "[Cl][In]([Cl])[Cl]", "activity change, negative = cytotoxicity": "3.04% (inactive)"},
      {"compound": "COc1ccc(Cc2cnc(N)nc2N)cc1OC", "activity change, negative = cytotoxicity": "1.66% [at 35.3 µM] (inactive)"},
      {"compound": "CCOC(=O)C(C)C(C)=O", "note": "(stereo not given)", "activity change, negative = cytotoxicity": "0.622% (inactive)"},
      {"compound": "CCCCCCCCCCCCc1ccccc1O", "Potency": "17.2 µM (active) and 19.5 µM (active)"},
      {"compound": "CCCCCCCCCCCC[N+](C)(C)C", "Potency": "54.8 µM (active) and 54.9 µM (active) and 49 µM (active)"},
      {"compound": "O=C(Nc1ccccc1SSc1ccccc1NC(=O)c1ccccc1)c1ccccc1", "Potency": "19.6 µM (active) and 21.9 µM (active)"},
      {"compound": "CC(=O)N[C@@H](CS)C(=O)O", "Potency": "inactive"},
      {"compound": "C/C=C/c1ccc(OCC)c(O)c1", "Potency": "inactive"},
      {"compound": "CN1C(=O)c2ccc([N+](=O)[O-])cc2C1=O", "activity change, negative = cytotoxicity": "-5.3% (inactive)"},
      {"compound": "O=C(Oc1ccccc1)c1ccccc1O", "Potency": "inactive"},
      {"compound": "Cc1cccc2n[nH]nc12", "Potency": "inactive"},
      {"compound": "CCCCCCCCCCCCCCCCCl", "activity change, negative = cytotoxicity": "6.15% [at 15.8 µM] (inactive)"},
      {"compound": "c1ccc2n[nH]nc2c1", "Potency": "inactive"},
      {"compound": "O=C(O)Cn1cnnn1", "activity change, negative = cytotoxicity": "12.8% [at 35.3 µM] (inactive)"}
    ]}
  ]
}
